# In all, about 33,000 sequences were measured (“E-score (dimensionless, -0.5 to 0.5)”: median about -0.058, highest 2% from about 0.35 on). The sample as a whole holds a higher share of the highest values than the screen did.
# System: MvaT
# Test: PBM 8-mer E-score (mean of HK and ME arrays) (E-score (dimensionless, -0.5 to 0.5)); higher = stronger relative binding preference
# Outline: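 Full-length P. aeruginosa MvaT carrying an N-terminal glutathione S-transferase tag was tested by protein binding microarray following a previously described protocol. Two universal double-stranded 60-mer arrays, ME and HK, were used, each with a constant 25-mer primer region and a variable 35-mer region covering all 8-mers. The rank-based E-score is the mean of the two arrays, parsed with a custom script. Its range runs from -0.5 to 0.5 for each 8-mer.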
row,Sequence,PBM 8-mer E-score
1,TAATTAAA,0.447
2,AGTATGTG,0.209
3,CCTACCAG,-0.279
4,GTAGGCAA,-0.171
5,TGTGCCAA,-0.0753
6,AAAATTTG,0.221
7,AAGTTATC,0.256
8,CCGGCTAC,-0.217
9,GAAATAAC,0.3
10,AACTTATG,0.372
11,ACATAGTC,0.172
12,CTTATATC,0.184
13,GGTCGTTA,-0.0413
14,GGCTTTGA,-0.0706
15,AGATAATC,0.136
16,TAAGTATA,0.282
17,ATTAATCG,0.336
18,ATTATTCG,0.378
19,CCTGGGCC,-0.238
20,AGTTAAAT,0.383
21,CCTAATAC,0.104
22,AACTAGGA,0.0115

row,Sequence,PBM 8-mer E-score
1,ATATTACA,0.386
2,AGGATAAG,0.0764
3,AATATGAA,0.329
4,GCAATAGA,0.127
5,ACAACAAC,0.216
6,GAATAATC,0.188
7,AAATTGCT,0.214
8,CGCCCAAC,-0.0513
9,GTATTTGA,0.319
10,CCGAGCGC,-0.231
11,TCGTTAAA,0.156
12,CGCGCATA,0.113
13,CATACGGC,-0.244
14,CCCTGGAA,-0.276
15,ATGGCACA,-0.0727
16,CTAATTAC,0.322
17,AAGTTACG,0.231
18,CATCCTTA,0.0793
19,CCGGTGAA,-0.0479
20,AATTATAT,0.461
21,ATAATTCC,0.254
22,ATATACTC,0.364

row,Sequence,PBM 8-mer E-score
1,GATAACAA,0.263
2,CCCGGGGA,-0.299
3,AAACATAA,0.371
4,TCATGACA,-0.0413
5,CATAATGG,0.178
6,ACAGGCAC,-0.193
7,AGATACTA,0.143
8,AGAGATAA,0.144
9,CAGTTAAC,0.221
10,CATACGTA,-0.0616
11,GAATTTTA,0.254
12,CTTTATCA,0.182
13,CTAATACA,0.325
14,ATGATATC,0.131
15,CAGGTGAG,-0.208
16,AGTTATAC,0.393
17,AACATAGT,0.25
18,AAAGACCC,-0.224
19,CAGTAGCC,-0.125
20,TATACTAA,0.391
21,CTATAAAG,0.0669
22,TATAATAA,0.477

row,Sequence,PBM 8-mer E-score
1,TGAATAAA,0.268
2,TAACTTAA,0.406
3,AACCTGGA,-0.275
4,CCTCGTGA,-0.253
5,ATATTAGG,0.309
6,GGGAACAC,-0.198
7,ATTATCAG,0.354
8,AGTTAATG,0.271
9,ACCACATC,-0.0359
10,CTGCTGTC,-0.222
11,AATAGAGA,0.217
12,AATAATGA,0.361
13,TTATTAAA,0.409
14,AATATGTA,0.365
15,ATAACTGC,0.286
16,GCGGGTTA,0.0558
17,GAACTTAA,0.263
18,ACTATTAT,0.425
19,AATAATCA,0.259
20,CGTTTAAA,0.317
21,CCGCCGGC,-0.321
